Measured values: PubChem BioAssay (NCI)
About 83,000 compounds went through this panel and 20% of them were active in at least one assay; those are over-represented in the sample as a whole.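 A percent growth of 40 corresponds to 60% growth inhibition; 0 means no net growth; -100 means all cells died. Active threshold: below 10.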 A number with no mark means an inactive call.

system: DU-145 prostate; assay: NCI-60 one-dose screen, 48 h (100 = growth as untreated, 0 = no growth, -100 = all killed); settings: 10 µM

Row | SMILES | growth
1 | CCNC1(NC#N)CCCCC1 | 123%
2 | CC(=O)Nc1ccc(Sc2ccc(NC(C)=O)cc2)cc1 | 102%
3 | O=C(Nc1ccc(CN2CCOCC2)cc1)c1ccc(-c2cc(Cl)ccc2Cl)o1 | 75.4%
4 | COc1cccc(C(=O)NNc2nc(N3CCN(C4CCCCC4)CC3)nc(N3CCN(C(c4ccccc4)c4ccccc4)CC3)n2)c1 | 87.5%
5 | Oc1cc(O)c(Br)cc1Br | 107%
6 | CS(=O)(=O)Nc1ccc(Nc2c3ccccc3nc3cc(Cl)ccc23)cc1 | 24.2%
7 | c1ccc(C2CCCCC2)c(OCCCCCN2CCNCC2)c1 | 72.8%
8 | Cc1nnc2c3nnc(-c4ccc(Cl)cc4)n3c3ccccc3n12 | 103%
9 | Cc1ccc(C)c2c1sc1nc3n[nH]c(N)c3c(=N)n12 | 111%
10 | CCCc1ccnc(NS(=O)(=O)c2ccc(N)cc2)n1 | 117%
11 | CCc1ccc(Nc2cc(C)nc3nc(C)nn23)cc1 | 29.5%
12 | CN(C)c1ccc2c(c1)OC(N)=C(C#N)C2c1ccc2c(c1)CCO2 (stereo not drawn) | 26.7%
13 | CC(C)C[C@H](NC(=O)CCn1ccc2ccccc2c1=O)B(O)O | 59.6%
14 | COc1ccc(/C=C2\CCC3C(CCCC34OCCO4)C2=O)cc1 (stereo not drawn) | 87.6%
15 | COc1cc(-c2nc3ccc(C)cc3[nH]2)ccc1OCc1nnc(-c2ccc(CC(C)C)cc2)o1 | 101%
16 | COc1ccc(CSc2nc3cc(OC)c(OC)cc3c(=O)n2-c2ccc(OC)cc2OC)cc1 | 97.7%
17 | C[N+]1=C(/C=C/c2ccc(I)cc2)C(C)(C)c2ccccc21 | 104%
18 | c1ccc(OCCC[P+](c2ccccc2)(c2ccccc2)c2ccccc2)cc1 | 21.4%
19 | CCN1CCN(c2nc(NNC(=O)c3cccc(OC)c3)nc(N3CCN(C(c4ccccc4)c4ccccc4)CC3)n2)CC1 | 81.4%
20 | CNC(=O)c1cc(Oc2ccc(NC(=O)Nc3ccc(Cl)c(C(C)(C)C)c3)c(F)c2)ccn1 | 60.8%
21 | CCc1cc2n(n1)-c1ncc(C(=O)OC)cc1Oc1ccccc1-2 | 111%
22 | O=C(O)c1ccc(CNc2ccc(C(=O)CCl)cc2)cc1 | 101%
23 | CCN(CCCNC(=O)Cc1cc(=O)oc2cc(N(C)C)ccc12)CCNc1ccnc2cc(Cl)ccc12 | 109%
